Rows were chosen to be rich in hits. Some 2.4% of all compounds tested hit in one or more screens of this group.
GLS inhibitor = inhibitors of human glutaminase (GLS). O94925. GLS enzymatic activity, qHTS titration. Potency, µM (doses to about 45.5 µM), for the others: at the highest dose activity change, negative = inhibition, actives largely listed as inhibitors. hit rate 0.21% among 410,000; note: % is set by controls: 0 for no effect and ±100 for the full control effect
Target sequence (O94925 whole entry, looked up): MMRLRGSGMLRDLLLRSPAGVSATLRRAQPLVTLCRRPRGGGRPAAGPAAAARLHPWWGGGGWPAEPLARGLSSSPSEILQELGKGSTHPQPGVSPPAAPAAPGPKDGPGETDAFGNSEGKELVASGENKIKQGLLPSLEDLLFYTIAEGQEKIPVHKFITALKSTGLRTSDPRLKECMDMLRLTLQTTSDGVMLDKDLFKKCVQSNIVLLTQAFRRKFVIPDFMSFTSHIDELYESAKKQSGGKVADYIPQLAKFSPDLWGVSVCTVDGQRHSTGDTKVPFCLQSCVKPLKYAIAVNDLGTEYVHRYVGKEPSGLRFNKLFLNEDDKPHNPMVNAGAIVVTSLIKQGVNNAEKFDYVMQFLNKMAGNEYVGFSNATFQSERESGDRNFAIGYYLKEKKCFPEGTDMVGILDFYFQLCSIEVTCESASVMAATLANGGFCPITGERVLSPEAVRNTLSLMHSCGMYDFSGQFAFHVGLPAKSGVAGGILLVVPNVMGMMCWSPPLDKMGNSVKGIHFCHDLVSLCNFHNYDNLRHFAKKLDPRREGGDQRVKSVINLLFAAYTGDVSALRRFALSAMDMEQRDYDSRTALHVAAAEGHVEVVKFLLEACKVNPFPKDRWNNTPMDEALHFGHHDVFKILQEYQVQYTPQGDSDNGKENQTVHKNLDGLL
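hKGA in 45 mM KH2PO4 pH 8.2, 0.02% Tween-20 with pin-transferred compounds; 1 mM L-glutamine (stock) plus glutamate oxidase/HRP/Amplex Red coupling added. Fluorescence read initially and after 30 min at RT.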
POLH inh = DNA polymerase eta (human) inhibition; Q9Y253; recombinant Pol eta, fluorescent DNA replication assay; Potency, µM (top dose mostly 114 µM), without a hit: at the top dose activity change, negative = inhibition, most hits filed as inhibitors; hit rate 1.2% among 390,000; note: % is set by controls: 0 for no effect and ±100 for the full control effect
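Pol eta (10 nM) was preincubated with compounds for 15 min at room temperature, after which fluorescent replication substrate (50 nM final) was added to start the reaction. Fluorescence was read kinetically at 0 and 10 min.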
APE1 inh = blocks human APE1 abasic DNA cleavage; P27695; recombinant APE1, TAMRA/BHQ-2 abasic DNA cleavage fluorescence; Potency, µM (highest dose often 65.8 µM), inactives show top-dose activity change, negative = inhibition, most hits filed as inhibitors; hit rate 0.35% among 350,000; AID 2517;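 note: plate controls were vehicle for no effect and reference inhibitor for full effect; nearly all actives have a fitted effect of over 55% in size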
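Endonuclease cleavage of a quenched abasic-site DNA duplex (50 nM) by APE1 (0.75 nM) was tracked by TAMRA dequenching. Compounds were preincubated with enzyme 15 min at room temperature; data normalized to buffer-only and DMSO wells plus NSC13755 control.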
POLK inh = DNA polymerase kappa (human) inhibition; Potency, µM (top dose mostly 107 µM), for the others: at the top dose activity, negative = inhibition, usual class: inhibitors; hit rate 0.53% among 400,000; Q9UBT6; purified Pol kappa, fluorescent DNA synthesis assay, 10 min; note: % is set by controls: 0 for no effect and ±100 for the full control effect
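10 nM Pol kappa was preincubated with compounds for 15 min at room temperature. Reaction started with 50 nM (final) substrate. Fluorescence read kinetically at 0 and 10 min.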
POLI inh = blocks human DNA polymerase iota activity; hit rate 1% among 390,000; Pol iota fluorescent replication assay, 10 min; AID 588590; Potency, µM (titrated, usually from 115 µM), for inactives: at the highest dose activity, negative = inhibition, actives largely listed as inhibitors; Q9UNA4
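Fluorescent replication assay read twice, at 0 min and 10 min after adding 50 nM (final) substrate. Enzyme (10 nM) and compounds were first incubated 15 min at room temperature; enzyme-free buffer wells were negative controls.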
Pol beta inh = blocks human DNA polymerase beta activity; P06746; Pol beta primer extension/strand displacement, fluorescence kinetic; Potency, µM (doses to about 114 µM), for the others: at the top dose activity change, negative = inhibition, hits mostly inhibitors; hit rate 1.3% among 340,000; AID 485314; note: % is set by controls: 0 for no effect and ±100 for the full control effect
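Pol beta (10 nM) and compounds were preincubated 15 min at room temperature, then 50 nM substrate (final) started primer extension/strand displacement. Reads were taken at 0 and 10 min; concentration-response data were fitted to a four-parameter Hill equation.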
Active calls of the source: *; [ ] = another dose, or the depositor's remark. Calls come from the whole dose curve; as a rule, active = well fitted curve in the direction sought with a large enough effect; inconclusive = small, poorly fitted or top-dose-only effect, or another doubt; inactive = no such curve, though single readings can be large; an effect the other way counts as inactive or inconclusive. Potency is the fitted concentration of half-maximal effect.

What do the screens show for `COc1cccc(/C=N\NC(=O)c2ccc(Cn3cc(Br)c([N+](=O)[O-])n3)o2)c1O`?
GLS inhibitor: -1.1%; POLH inh: -11.3%; APE1 inh: 3.9%; POLK inh: -12.0%; POLI inh: -7.4%; Pol beta inh: 39.8µM*

How did COc1ccc(-c2ccc3c(c2)S(=O)(=O)c2cccc(C(=O)NCCOc4ccccc4Cl)c2C3=O)cc1OC do in these assays?
GLS inhibitor: -3.4%; POLH inh: inconclusive; APE1 inh: -21.9%; POLK inh: -10.7%; POLI inh: 12.7%

How did CCOc1cc(N2CCOCC2)c(OCC)cc1NC(=O)COC(=O)c1ccc(OC)c([N+](=O)[O-])c1 do in these assays?
GLS inhibitor: 2.0%; POLH inh: -10.7%; POLK inh: -18.2%; POLI inh: 19.7%

What do the screens show for `COc1ccc(O)c(/C=N/NC(=O)c2ccc(OCc3cccc(Br)c3)cc2)c1`?
GLS inhibitor: -3.5%; POLH inh: -9.5%; APE1 inh: 10.3%; POLK inh: -8.8%; POLI inh: inconclusive; Pol beta inh: 15.8µM*

What do the screens show for `CC(=O)c1cccc(NC(=O)c2nc(-c3ccccc3)n(-c3ccccc3)n2)c1`?
GLS inhibitor: -12.9%; POLH inh: -0.8%; POLK inh: -17.1%; POLI inh: 8.6%; Pol beta inh: -0.2%

What do the screens show for `Cc1ccccc1NC(=O)COC(=O)c1ccc(S(C)(=O)=O)c([N+](=O)[O-])c1`?
GLS inhibitor: 5.5%; POLH inh: 89.1µM*; APE1 inh: -0.9%; POLK inh: -3.6%; POLI inh: inconclusive; Pol beta inh: inconclusive

Results for CC(C)=CC(=O)OCC(=O)Nc1ncc(Cl)c(C)c1Cl ?
GLS inhibitor: -6.3%; POLH inh: 79.4µM*; APE1 inh: -2.0%; POLK inh: inconclusive; POLI inh: inconclusive; Pol beta inh: 39.8µM*

How did O=C1CC2(CCN(C(=O)c3ccc(Br)cc3)CC2)Oc2ccccc21 do in these assays?
GLS inhibitor: 6.9%; POLH inh: -3.8%; APE1 inh: -6.3%; POLK inh: -6.0%; POLI inh: 13.6%

What do the screens show for `O=C(CSc1nc(-c2ccccc2)cs1)NC(=O)NCc1ccco1`?
GLS inhibitor: 0.8%; POLH inh: -3.2%; APE1 inh: -5.2%; POLK inh: -12.3%; POLI inh: inconclusive; Pol beta inh: 6.7%

How did COc1cc(CNCc2cc(OC)ccc2OC)cc(OC)c1 do in these assays?
GLS inhibitor: -7.1%; POLH inh: -7.6%; APE1 inh: 35.0%; POLK inh: 19.7%; POLI inh: 29.3%; Pol beta inh: 19.0%

Results for Cn1c(SCC(=O)NCc2ccco2)nnc1-c1ccc(S(=O)(=O)N2CCOCC2)cc1 ?
GLS inhibitor: -0.9%; POLH inh: inconclusive; APE1 inh: inconclusive; POLK inh: -24.0%; POLI inh: 100µM*; Pol beta inh: inconclusive

What do the screens show for `COc1cccc(NC(=O)Nc2ccccc2SC)c1`?
GLS inhibitor: 7.7%; POLH inh: -13.4%; APE1 inh: -1.7%; POLK inh: 2.1%[60.1 µM]; POLI inh: -22.6%; Pol beta inh: -18.1%

How did CCOc1cccc(NC(=O)Cc2cccs2)c1 do in these assays?
GLS inhibitor: -12.3%; POLH inh: -16.5%; APE1 inh: -2.6%; POLK inh: -7.7%; POLI inh: -13.5%; Pol beta inh: 20.4%

What do the screens show for `COc1ccc(C(=O)c2ccc(C)cc2)c(OC)c1OC`?
GLS inhibitor: -0.6%; POLH inh: -7.6%; POLK inh: -9.5%; POLI inh: 106.8%

What do the screens show for `Cc1ccccc1/C=N/n1c(-c2cc(-c3ccccc3)n[nH]2)n[nH]c1=S`?
GLS inhibitor: -15.4%; POLH inh: -2.1%; APE1 inh: 0.1%; POLK inh: -0.3%; POLI inh: 3.2%; Pol beta inh: inconclusive
